Source: PubChem BioAssay (NCI)
About 79,000 compounds went through this panel and 15% of them were active in at least one assay; those are over-represented in the sample as a whole. The source made the active and inactive calls. Cut-off read from the data, not from the text of the source: active = growth inhibition above about 70%; inactive = the rest.

Assay: NCI Yeast Anticancer Drug Screen. Data for the rad52 strain (AID 147);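 note: 0% = growth of vehicle-treated control cultures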
Conditions: S. cerevisiae rad52 mutant growth inhibition, hits give high values
Protocol: Growth inhibition of yeast strains with defined genetic alterations is measured as a screen for potential anti-cancer activity. Selected strains with alterations in DNA damage repair or cell cycle control were exposed to compounds and growth inhibition was measured relative to vehicle treated controls. The strain used in this assay is rad52

Measured: growth inhibition

CC1=CC(C)(C)SC(SSSC2=NC(C)=CC(C)(C)S2)=N1
active: at 100.0 µM 78%
inactive: at 1.2 µM -3% | at 3.7 µM -3% | at 11.0 µM 0% | at 33.0 µM 7%

CC1CCN(CCC(=O)c2ccc([N+](=O)[O-])cc2)CC1
inactive: at 1.2 µM 9% | at 3.7 µM 1% | at 11.0 µM 8% | at 33.0 µM 34% | at 100.0 µM 40%

COc1cc([N+](=O)[O-])c2ncccc2c1Br
inactive: at 1.2 µM 41% | at 3.7 µM 41% | at 11.0 µM 47% | at 33.0 µM 44% | at 100.0 µM 42%

CC1=CC(=O)C=CC1=Nc1cc(Cl)c(O)c(Cl)c1
inactive: at 1.2 µM -39% | at 3.7 µM -29% | at 11.0 µM 7% | at 33.0 µM 66%
active: at 100.0 µM 92%

O=C(Nc1cccs1)c1ccccc1
inactive: at 1.2 µM -5% | at 3.7 µM -3% | at 11.0 µM -5% | at 33.0 µM 3% | at 100.0 µM 67%

CC1=NN(C(=O)CC(=O)NC(=O)/C=C\c2ccccc2)C(=O)C1N=Nc1ccc([N+](=O)[O-])cc1 (stereo not given)
inactive: at 1.2 µM -1% | at 3.7 µM 3% | at 11.0 µM 56%
active: at 33.0 µM 75% | at 100.0 µM 72%

CC(C)(N=Nc1ccc(Cl)cc1)[N+](=O)[O-]
inactive: at 1.2 µM 17% | at 3.7 µM 27%
active: at 11.0 µM 90% | at 33.0 µM 97% | at 100.0 µM 97%

COc1cc2c(cc1OC)[C@@H](Nc1ccc(C#N)cc1)C1COC(=O)[C@@H]1C2c1cc(OC)c(O)c(OC)c1 (stereo not given in full)
active: at 11.0 µM 81% | at 33.0 µM 91% | at 100.0 µM 93%
inactive: at 1.2 µM 14% | at 3.7 µM 52%
